Reference: PubChem BioAssay (NCATS)
Results filed as inconclusive are left out. Entries that show only a call come without a potency. Activity calls are given as the source filed them. Calls come from the whole dose curve; as a rule, active = well fitted curve in the direction sought with a large enough effect; inconclusive = small, poorly fitted or top-dose-only effect, or another doubt; inactive = no such curve, though single readings can be large; an effect the other way counts as inactive or inconclusive.

How the values were obtained:
[1] = HPAF-II 24hr Apoptosis Induction qHTS against the NCATS CANVASS Library (AID 1347356)
Method in brief: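 HPAF-II cells (500/well) in DMEM + 10% FBS were treated with an 11-point compound series for 24 hours at 37 degrees C. Caspase-3/7 activity was then read by Caspase-Glo DEVD luminescence after 15 min.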

[2] = HEK293 18hr Apoptosis Induction qHTS against the NCATS CANVASS Library (AID 1347357)
Method in brief: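 Luminescent caspase-3/7 signal is measured in HEK293 cells exposed for 18 hours to an 11-point concentration series; doxorubicin serves as the plate control.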

[3] = HPAF-II 12hr Apoptosis Induction qHTS against the NCATS CANVASS Library (AID 1347358)
Method in brief: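 HPAF-II cells (500/well, DMEM + 10% FBS) were exposed to compounds for 12 hours at 37 degrees C. Caspase-3/7 activity was then read by Caspase-Glo 3/7 luminescence after 15 min at room temperature.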

[4] = HEK293 24hr Apoptosis Induction qHTS against the NCATS CANVASS Library (AID 1347359)
Method in brief: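 HEK293 cells, 500 per well, exposed to an 11-point compound series for 24 hours at 37 degrees C. Caspase 3/7 activity read by Caspase-Glo luminescence (DEVD substrate) after 15 min at room temperature.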

[5] = HPAF-II 18hr Apoptosis Induction qHTS against the NCATS CANVASS Library (AID 1347360)
Method in brief: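 Apoptosis was scored as caspase-3/7 activity in HPAF-II pancreatic cancer cells treated 18 hours with an 11-point concentration series.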

[6] = HEK293 12hr Apoptosis Induction qHTS against the NCATS CANVASS Library (AID 1347361)
Method in brief: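 Apoptosis in HEK293 was scored as caspase-3/7 luminescence following 12 h treatment with a compound concentration series in qHTS format.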

[7] = molecular target: Luciferin 4-monooxygenase (Photinus pyralis) (UniProt P08659); assay: Firefly luciferase counterscreen qHTS: Assay Interference Panel against the NCATS CANVASS Library (AID 1347363); note: series mostly up to about 57 µM
Method in brief: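 Purified P. pyralis luciferase (0.04 ug/mL, 4x reagent) added to Tris-acetate buffer with 0.013 mM D-luciferin, 0.013 mM ATP and 13.3 mM Mg-acetate; compounds preincubated 15 min, then luminescence read after 5 min, RT.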

[8] = KB-8-5-11 Cancer Cell Toxicity qHTS against the NCATS CANVASS Library (AID 1347364); details: outcome: dose series up to 91.4 µM; note: nearly all actives have a fitted effect of over 75% in size
Method in brief: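 KB-8-5-11 cells (500/well) in DMEM + 10% FBS were exposed to compounds in an 11-point qHTS series for 72 hr at 37C, 5% CO2. Viability was read by CellTiter-Glo luminescence.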

[9] = SDT Cancer Cell Toxicity qHTS against the NCATS CANVASS Library (AID 1347365); note: nearly all actives have a fitted effect of over 60% in size; note: potency is the fitted concentration of half-maximal effect
Method in brief: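 SDT canine glioma cells (500 cells/well) were exposed to compounds in an 11-point series for 72 hr at 37C, 5% CO2; viability was read as ATP content by CellTiterGlo luminescence.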

[10] = test system: NAD(P)H diaphorase (Clostridium kluyveri); assay: Diaphorse counterscreen qHTS: Assay Interference Panel against the NCATS CANVASS Library (AID 1347362)
Method in brief: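 Clostridium kluyveri diaphorase in PBS + 0.01% Tween-20 preincubated 15 min with compounds. Resazurin and NADH then added for 5 min at room temperature in the dark; resorufin fluorescence read (ex 525, em 598).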

Sequence of Luciferin 4-monooxygenase (Photinus pyralis) (P08659 whole entry, looked up): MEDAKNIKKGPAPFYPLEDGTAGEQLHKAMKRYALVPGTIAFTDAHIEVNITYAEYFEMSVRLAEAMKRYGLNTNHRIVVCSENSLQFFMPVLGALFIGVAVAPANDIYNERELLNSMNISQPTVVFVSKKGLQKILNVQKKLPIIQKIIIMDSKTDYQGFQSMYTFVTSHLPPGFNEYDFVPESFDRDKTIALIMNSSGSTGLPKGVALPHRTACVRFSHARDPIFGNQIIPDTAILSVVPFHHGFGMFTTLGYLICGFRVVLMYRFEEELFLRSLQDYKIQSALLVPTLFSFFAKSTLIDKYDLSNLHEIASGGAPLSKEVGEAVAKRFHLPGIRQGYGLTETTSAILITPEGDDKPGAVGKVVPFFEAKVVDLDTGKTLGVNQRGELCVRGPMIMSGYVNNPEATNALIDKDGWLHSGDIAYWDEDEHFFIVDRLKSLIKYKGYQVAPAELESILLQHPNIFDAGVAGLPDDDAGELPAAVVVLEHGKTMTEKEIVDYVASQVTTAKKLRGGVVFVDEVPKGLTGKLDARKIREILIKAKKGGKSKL

Structure (SMILES) | outcome [1] | outcome [2] | outcome [3] | outcome [4] | outcome [5] | outcome [6] | outcome [7] | outcome [8] | Potency [9] | outcome [10]
CC(=O)NCCc1c[nH]c2ccc(O)cc12 | inactive | inactive | inactive | inactive | inactive | inactive | inactive | inactive | 1.48 µM (active) | 
O=C(O)Cc1c[nH]c2ccc(O)cc12 | inactive | inactive | inactive | inactive | inactive | inactive | inactive | inactive | inactive | inactive
